The full list was thinned out, with hits kept by preference.
Cycloheximide cs = counter-screen for Shiga toxin inhibitors: cycloheximide protein synthesis inhibition | max response, % | cell reporter, cycloheximide protein synthesis inhibition counterscreen | 12% of 300,000 active; in the data active = max response mostly above about 13%, no sharp cut-off; inactive = mostly below about 14%; also: read at 38.3 µM for the half of the compounds with a filed dose; 0% is about no effect
VACV Venus inh = vaccinia inhibition (Venus reporter); Vaccinia virus Venus reporter expression, fluorescence; Potency, µM (doses to about 36.5 µM), inactives show top-dose activity change, negative = inhibition, usual class: inhibitors; 0.46% of 330,000 active; AID 720580; calls by dose curve; tested in A549 cells; also: potency is read from the fitted curve at half-maximal effect; % is scaled to controls: 0 for no effect and ±100 for the full control effect; nearly all actives have a fitted effect of over 30% in size
Marburg entry inh = inhibitors of Marburg virus binding or cell entry; Marburg virus pseudotyped entry inhibition, cell reporter; Potency, µM (doses to about 37.8 µM), for the others: top-dose activity change, negative = inhibition, most hits filed as inhibitors; 1.8% of 300,000 active; calls by dose curve; tested in HEK293 cells; also: potency is read from the fitted curve at half-maximal effect; % is scaled to controls: 0 for no effect and ±100 for the full control effect
Shiga toxin inh = blocks Shiga toxin action in Vero cells; Vero cells, Shiga toxin protein synthesis inhibition reporter; inhibition, % at 38.7 µM; 9.2% of 290,000 active; AID 2315; in the data active = inhibition mostly above about 28%, no sharp cut-off; inactive = mostly below about 43%; also: 0% is about no effect
Lassa entry inh = Lassa virus entry inhibition | Lassa virus pseudotype entry inhibition, cell reporter | Potency, µM (doses to about 37.9 µM), without a hit: at the highest dose activity change, negative = inhibition, usual class: inhibitors | 1.2% of 300,000 active; calls by dose curve; tested in HEK293 cells; also: potency is read from the fitted curve at half-maximal effect; % is scaled to controls: 0 for no effect and ±100 for the full control effect; nearly all actives have a fitted effect of over 50% in size
VACV mCherry inh = inhibitors of vaccinia virus infection (mCherry reporter signal) | Vaccinia virus mCherry reporter infection, fluorescence | Potency, µM (titrated, usually from 36.5 µM), for the others: at the highest dose activity change, negative = inhibition, hits mostly inhibitors | AID 720579 | 0.63% of 310,000 active; calls by dose curve; tested in A549 cells; also: potency is read from the fitted curve at half-maximal effect; % is scaled to controls: 0 for no effect and ±100 for the full control effect; nearly all actives have a fitted effect of over 35% in size
Active calls of the source: *; i = inactive; ? = inconclusive; · = no result shown; [ ] = remark or other dose.

SMILES	Cycloheximide cs	VACV Venus inh	Marburg entry inh	Shiga toxin inh	Lassa entry inh	VACV mCherry inh
CC(=O)Nc1cc(-c2ccc(N3CCN(C)CC3)cc2)cn2c(-c3ccc(S(C)(=O)=O)cc3)cnc12	·	-16.4%	·	·	·	6.1%
Cc1cccc(N(C(=O)c2snc(C(N)=O)c2N)C(C(=O)NC2CCCC2)c2ccco2)c1 (stereo unspecified)	4.0	-2.8%	?	18.9	-11.6%	-15.1%
O=C(CC(Sc1ccccc1)c1cccs1)c1ccco1 (stereo unspecified)	25.7*	-6.3%	-4.1%	56.6*	-3.0%	-1.8%
Cc1nc(NC(=O)c2ccccc2)sc1-c1cc(C(=O)NCCO)nn1Cc1ccccc1	·	-6.7%	·	·	·	i
COc1cccc2sc(N(CCN(C)C)C(=O)c3ccc4c(c3)CCCC4)nc12	-0.9	-14.6%	?	27.9	?	-21.0%
CC1CCCCN1C(=O)c1ccc(OC2CCN(S(=O)(=O)N(C)C)CC2)cc1 (stereo unspecified)	25.6*	-14.3%	?	25.7	-3.2%[46.1 µM]	-8.1%
O=C(NCCCc1nc2ccccc2n1CCOc1ccccc1)C1CCCCC1	·	-10.5%	·	·	·	16.0%
CC(C)CC1NC(=O)N(CC(=O)c2ccc3c(c2)OCCO3)C1=O (stereo unspecified)	34.3*	-15.4%	20.2%	134.8*	0.0%	-11.6%
CCOC(=O)C1=C(Cc2ccc(C)cc2)C(=O)c2ccccc2C1=O	18.8*	·	3.1%	10.0	·	·
CC(C)Sc1nc(NCc2ccco2)c2c3c(sc2n1)COC(C)(C)C3	21.4*	-13.6%	3.7%	91.6*	15.4%	·
CCOc1nc2cnccc2n(CC(=O)Nc2ccccc2C(=O)OC)c1=O	-10.6	·	·	-7.2	·	·
Cc1ccc(OCC(=O)Nc2ccc3c(c2)OCO3)c([N+](=O)[O-])n1	27.6*	9.8%	-9.4%	54.4*	?	-2.9%
CCc1ccccc1NC(=O)Nc1ccc2c(c1)OCO2	34.7*	·	21.8%	26.6	5.5%	·
CS(=O)(=O)c1ccc(-c2sc3cc4c(cc3c2C(=O)NN2CCOCC2)OCO4)cc1	·	-2.2%	·	·	·	i
CCN(CC)S(=O)(=O)c1cc(OC)c(Cl)cc1Cl	27.7*	·	-21.9%	-2.4	-22.2%	·
CCCn1cnc2c(cnn2-c2ccc(F)cc2)c1=O	43.3*	-12.8%	-0.1%	70.5*	6.4%	·
CCCOc1ccc(C2=NC(c3ccncc3)=Nc3ccc(C)cc3N2)cc1	·	0.6%	?	·	4.8%[46.1 µM]	-3.1%
O=C(CBr)c1ccc(Oc2ccc(C(=O)C[n+]3ccccc3Cl)cc2)cc1	·	-3.0%	·	·	·	17.0%
COc1ccc(C2Nc3ccc(NC(C)=O)cc3C(=O)N2Cc2ccccc2)cc1COc1ccc(NC(C)=O)cc1 (stereo unspecified)	·	-10.1%	·	·	·	-11.6%
O=[N+]([O-])c1ccc(NCCOc2ccccc2Cl)nc1	29.1*	·	·	44.1*	·	·
CCCCCCCOC(=O)c1ccc(OC(=O)c2cccnc2)cc1	16.4*	-8.6%	-9.3%	53.4	-20.3%	-2.3%
C/C(=N\NC(=O)Cc1cccn1C)c1cccs1	-0.9	-10.7%	?	10.3	3.2%	-6.4%
COc1ccc(CNC(=O)c2cnc3sc(N4CCCC4)nn3c2=O)c(OC)c1	·	-5.7%	·	·	1.7%[46.1 µM]	-12.7%
Cc1ccc(NC(=O)CN(C)CC(=O)Nc2ccc3c(c2)OCO3)cc1	·	-19.7%	·	·	·	-11.5%
Cc1ccc(N2CCN(C(=O)Cn3ncc4c([nH]c5ccc(C)cc54)c3=O)CC2)c(C)c1	·	0.6%	·	·	27.2%[46.1 µM]	4.8%
SMILES	Cycloheximide cs	VACV Venus inh	Marburg entry inh	Shiga toxin inh	Lassa entry inh	VACV mCherry inh
CCCOC(=O)Nc1nc2ccccc2o1	25.9*	·	5.8%	143.6*	-29.3%	·
O=C(NCc1csc(-c2cccs2)n1)Nc1ccc(C(F)(F)F)cc1	-1.4	-12.1%	4.1%[46.1 µM]	-6.7	-18.3%	-9.3%
C[C@H](NC(=O)c1ncn2c1c(=O)[nH]c1ccc(Br)cc12)c1ccccc1	·	12.6µM*	·	·	·	?
C/C(=C\c1ccccc1)C(=O)Nc1ccc(Cl)cn1	39.2*	·	·	95.4*	·	·
Cc1cc(C)c(OCC(=O)Nc2ccc3c(c2)OCO3)cc1C	21.2*	·	6.7%	16.4	?	·
Cc1ccc(NCCN(C)C)c2c(=O)c3cc(O)ccc3sc12	·	?	?	·	3.98µM*	1.41µM*
CCC(=O)c1ccc(OCc2ccc(C(=O)OC)o2)c(OC)c1	28.2*	-11.8%	11.3%	52.2	14.1%	·
CCCCn1c(CN2CCN(c3ccc(F)cc3)CC2)nc2c1c(=O)n(C)c(=O)n2C	29.9*	-16.9%	-12.4%	78.8	-1.1%	?
Cc1onc(-c2ccccc2)c1C(=O)NNC(=S)NC(=O)c1ccc2c(c1)OCO2	46.5*	-9.2%	-21.5%[46.1 µM]	90.5*	?	-16.3%
COCCCNC(=O)COc1ccc2oc3c(c2c1)CCCC3	-4.0	-4.6%	1.2%[46.1 µM]	0.4	?	16.9%
COc1ccc2c(c1)Sc1ccccc1N2CCN(C)C	-1.6	?	11.2µM*	-12.6	?	·
COc1cccc(C(=O)Nc2ccccc2C(=O)OCc2cc(=O)n3nc(C)sc3n2)c1	·	-20.7%	·	·	?	?
Cc1ccc(N2C(=O)C3C4C=CC(C4)C3C2=O)cc1C (stereo unspecified)	-2.4	·	24.8%	-7.3	15.8%	·
Cc1cc(C=C2C(=O)c3ccccc3C2=O)c(C)n1-c1ccc(Cl)cc1	13.8*	-4.3%	-1.3%	-6.4	9.1%	-13.7%
COc1cccc(C(=O)N/N=C/c2ccc(OC3CSC3)cc2)c1	16.4	-21.1%	-22.1%	31.3	-11.7%	·
O=c1[nH]c2ccccc2c2nc3ccccn3c12	39.7*	·	-1.9%	50.6*	9.4%	·
COc1cccc(-c2csc(NC(=O)C3CC3)n2)c1	18.0	-24.0%	·	39.8	·	i
CCN1CCc2nc(NC(=O)Cc3ccc4c(c3)OCCO4)sc2C1	7.7	·	?	17.4	-6.0%	·
CC1CC(OP(O)(=S)c2ccc(N(C)C)cc2NC(=O)c2cccs2)CC(C)(C)C1 (stereo unspecified)	31.5*	-4.5%	-0.4%[46.1 µM]	31.9	15.8%[46.1 µM]	?
CCN1CCN(C(=O)c2cccc(OC3CCN(S(=O)(=O)N(C)C)CC3)c2)CC1	27.0*	-20.1%	19.4%	16.2	12.7%	i
COc1ccc(/C=C2\SC(=S)N(CCCC(=O)NNC(=O)c3ccccc3O)C2=O)cc1	0.6	-18.7%	?	-8.1	2.24µM*	0.0%
COc1ccccc1C1(O)CCN(C(=O)c2cccs2)CC1	-0.9	-3.6%	2.2%	-3.7	4.1%	-13.4%
CSc1nc(N)n2nc(C(C)(C)C)cc2n1	14.8*	-8.8%	0.2%	26.3	-0.5%	-4.4%
COc1ccc(NC(=O)c2cc3sccc3n2Cc2ccc(F)cc2)cc1OC	24.8*	·	-18.2%	54.9	8.4%	·
C(=NN1CCCCCC1)c1c[nH]c2ccccc12	·	6.1%	6.0%[46.1 µM]	·	3.8%[46.1 µM]	?
Cc1cc(C(=O)N/N=C/c2ccc(OCc3ccccc3)cc2)c(C)o1	21.7*	-10.2%	-0.7%[46.1 µM]	55.9	?	-20.2%
